Consider 40 compounds from PubChem BioAssay (NCI).

SMILES strings stand for the structures. The panel holds about 83,000 compounds, 20% with a hit somewhere; the sample as a whole holds those more often.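 96-well plates, one dose, 48 hours. Percent growth reported; active if below 10.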 Values without a mark were called inactive. Active and inactive are the calls of the source.

For this test, the system named is HL-60(TB) leukemia. Description: NCI-60 one-dose screen, 48 h (100 = growth as untreated, 0 = no growth, -100 = all killed). Conditions: 10 µM unless noted.
In the case of `COc1ccc(CC2c3cc(OC)c(OC)cc3CC[N+]2(C)CCC(=O)OCCCCCOC(=O)CC[N+]2(C)CCc3cc(OC)c(OC)cc3C2Cc2ccc(OC)c(OC)c2)cc1OC` (stereo not given), the growth was 82.9%.
The value for `c1coc(CNc2c3ccccc3nc3ccccc23)c1` was 93%.
The value for `COc1ccc2c(c1)sc1nc(-c3ccccc3)c(-c3ccsc3)n12` was 14.2%.
As for `COc1cc(/C=C/c2cc(/C=C/c3ccc(O)c(OC)c3)n(C(=O)c3ccc(Cl)cc3)n2)ccc1O`, the figure is -12.4% (active).
On to `O=C1CC2c3cc(-c4cc5ccccc5o4)ccc3CCN2C(=O)N1c1ccccc1` (stereo not given), for which the growth was 69.9%.
As for `COc1cc2c(cc1OC)-c1ccc3cc4c(cc3c1N(CCN(C)C)C2)OCO4`, the figure is -33.9% (active).
As for `CCNc1nc(N2CC(=O)Nc3cc(OC)ccc32)c2ccccc2n1`, the growth is -4.51% (active).
Regarding `CC(=O)OCC1OC(n2cnc3c(=S)nc(N)[nH]c32)C(OC(C)=O)C1OC(C)=O` (stereo not given), the growth was 81.2%.
In the case of `CCCCCCCCCCCCCCCCCC1=NC(C)(C)CN1C(C)(C)CO`, the growth is -66.9% (active).
On to `COc1cc2nc(-c3ccc(C(F)(F)F)cc3)cc(OCCCN3CCCC3)c2cc1OC`, for which the growth is 36.9%.
The value for `Cc1cc2c(C(C)C)c(O)c(O)c(C=NCc3ccoc3)c2c(O)c1-c1c(C)cc2c(C(C)C)c(O)c(O)c(C=NCc3ccco3)c2c1O` was 9.25% (active); that for `Nc1c(Br)cc2c(c1Br)Cc1cc(Cl)ccc1-2` was 100%.
As for `Fc1ccc(C2CC(c3cccc(Nc4ccncc4)c3)=NN2c2ccc(Cl)cc2)cc1` (stereo not given), the figure is 17.2%; as for `Clc1ccc(Nc2nccc(Nc3ccc4[nH]ncc4c3)n2)cc1`, 51.5%.
As for `COc1ccc(Cn2nc(-c3cc(OC)c(OC)c(OC)c3)c3c2CCc2cnoc2-3)cc1OC`, the growth was 16.3%.
As for `CCOCCOCCOCCOCCOCCOCCOCCOCCOCCO` (tested in a mixture with another compound), the figure is -54.9% (active); as for `Nc1cc2c(cc1Br)-c1cc(Cl)ccc1C2=O`, 83.8%; as for `O=C(NO)c1ccc(CNc2cccc3nc(C4CC4)n(-c4ccccc4)c(=O)c23)cc1`, 7.45% (active).
Take `O=c1oc2ccc(F)cc2c(=O)n1-c1ccc(F)cc1F`: the growth is 16.7%.
In the case of `CCOC(=O)c1cnn(CC(O)CC)c1NC(=O)NCc1ccccc1C(F)(F)F` (stereo not given), the growth was 76.4%.
As for `O=C(CSc1nnc(-c2ccc(NC(=O)c3cccnc3)cc2)o1)Nc1cccc(Br)c1`, the figure is 96.1%; as for `C=C1CCC2C3(C)COC(c4cccc(Cl)c4)OC3CCC2(C)C1/C=C/C1=CCOC1=O` (stereo not given), 33.7%.
Take `Cc1ccc2c(c1)C(=O)c1c-2c(OCCCN(C)C)nc2ccccc12`: the growth is 35%.
In the case of `COC(=O)/C(=C\c1c(C)[nH]c2ccccc12)S(=O)(=O)c1ccccc1`, the growth is -27.3% (active).
The value for `COC(=O)c1c(C(=O)OC)c2ccc3c4ncccc4ccc3n2c1C(=O)c1ccc(C)cc1` was 91.8%.
The value for `COC(=O)[C@]12CC[C@@H](C)[C@H](C)[C@@H]1C1=CC[C@@H]3[C@@]4(C)C(C=O)=C[C@@](C)(COC(=O)c5ccco5)[C@@H]4C(=O)C[C@@]3(C)[C@]1(C)CC2` was 10.1%; that for `OC(c1cccc(OCc2ccccc2)c1)c1nnc(-c2ccccc2)o1` (stereo not given) was 96.3%; that for `O=c1c2c3c(sc2nc(N/N=C/c2ccc(Br)cc2)n1Cc1ccccc1)CCCC3` was 71.2%.
In the case of `Cc1ccc(/C=C(/C#N)n2nnc3cccc(F)c32)cc1`, the growth is -18.2% (active).
As for `CCn1c(=S)[nH]c2c(=O)n(C)c(=O)n(C)c21`, the figure is 100%; as for `O=C(O)CCCCNC(=O)c1ccccc1`, 101%; as for `NC(=O)NC(=O)c1ccc(Cl)cc1`, 95%.
As for `C/C(=N\O)C(=O)NCCCCCC(=O)Nc1ccccc1`, the figure is 93.2%; as for `CN(C)CCn1c(=O)c2ccccc2n2nc3ccccc3c12`, 70.3%; as for `O=C(Nc1ccc(I)cc1)c1cc([N+](=O)[O-])ccc1O`, 20.6%.
As for `COc1ccc(OC)c(NC(=O)c2sc3nc4c(cc3c2N)C(=O)CCC4)c1`, the growth was 88.4%.
The value for `CCOC(=O)NNC(=S)Nc1ccccc1` was 106%.
The value for `CNCCCNCCCN1C(=O)c2ccc3c4c(ccc(c24)C1=O)C(=O)N(CCCNCc1ccccc1OC)C3=O` was -38.1% (active); that for `CCCCC[C@H]1CC=C2C(=O)C=C[C@@H]2CC=CCCCC(=O)O[C@@H](CCCCC)CC=C2C(=O)C=C[C@@H]2CC=CCCCC(=O)O[C@@H](CCCCC)CC=C2C(=O)C=C[C@@H]2CC=CCCCC(=O)O1` was -32.4% [8.75 µM] (active).
As for `Oc1ccc(Cl)cc1-c1cc(-c2ccc(F)cc2)n[nH]1`, the figure is 74.9%.
